Compound activity deposited in PubChem by National Center for Advancing Translational Sciences (NCATS).
ELG1 genotoxic: qHTS screen for small molecules that induce genotoxicity in human embryonic kidney (HEK293T) cells expressing luciferase-tagged ELG1 | 1.3% of 330,000 active | Potency, µM (titrated, usually from 46 µM), actives largely listed as activators | HEK293T ELG1-luciferase reporter, luminescence, 16 h; further: nearly all actives have a fitted effect of over 60% in size
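DMSO vehicle served as control against compound-treated ELG1-luciferase HEK293T cells; exposure lasted 16 hr at 37 °C and 5% CO2, followed by ONE-Glo luminescence detection after 30 min.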
NPC1 promoter act: qHTS Assay for NPC1 Promoter Activators. Potency, µM (highest dose often 9.22 µM), usual class: activators. AID 485313, 2010. 2.4% of 320,000 active. Huh7 NPC1 promoter luciferase reporter, 24 h; further: nearly all actives have a fitted effect of over 60% in size
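Huh7 reporter cells (NPC1 promoter driving luciferase) are dosed with compound for 24 h at 37 °C, 5% CO2; luciferase detection reagent is then added and luminescence measured after 10 min at ambient temperature.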
Rab9 promoter act: qHTS Assay for Rab9 Promoter Activators; Potency, µM (titrated, usually from 9.22 µM), actives largely listed as activators; 2.8% of 320,000 active; Huh7 Rab9 promoter-luciferase reporter, luminescence, 24 h; AID 485297, 2010; further: nearly all actives have a fitted effect of over 60% in size
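Promoter activation is measured as luciferase luminescence in Huh7 cells stably transfected with a Rab9 promoter–luciferase construct, following 24 h compound exposure at 37 °C and 10 min reagent incubation at ambient temperature.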
SMN2 splice enh: qHTS Assay for Enhancers of SMN2 Splice Variant Expression. HEK293 SMN2-luciferase splicing reporter, luminescence, 30-36 h. Potency, µM (series often up to 46.1 µM), actives largely listed as activators. 2.8% of 210,000 active; further: nearly all actives have a fitted effect of over 55% in size
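HEK293 cells carry an SMN2 […]–luciferase reporter in which exon 7 inclusion puts luciferase in frame. Cells were plated 10-12 h before compound addition, then incubated 30-36 h at 37C. ONE-Glo luminescence was read; sodium butyrate at 4.5 mM final served as control.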
Luc counter: Counterscreen for Luciferase (Kinase-Glo TM) Inhibition; Luciferin 4-monooxygenase (Photuris pensylvanica), Q27757; Kinase-Glo luciferase, ATP luminescence, 8 min; Potency, µM (doses to about 38.3 µM), actives largely listed as inhibitors; 0.28% of 200,000 active; AID 1379, 2008; further: nearly all actives have a fitted effect of over 60% in size
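Kinase-Glo luciferase light output from ATP and luciferin was measured with 10 uM ATP, within the enzyme's linear range. Buffer: 50 mM imidazole pH 7.2, 50 mM KCl, 7 mM MgCl2, 0.01% Tween 20, 0.05% BSA; luminescence read after 8 min at ambient temperature.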
FLuc counter: qHTS profiling assay for firefly luciferase inhibitor/activator using purifed enzyme and Km concentrations of substrates (counterscreen for miR-21 project) | 6.9% of 360,000 active | Potency, µM (doses to about 57.5 µM), usual class: inhibitors | purified FLuc, Km substrates, luminescence inhibition; further: nearly all actives have a fitted effect of over 55% in size
Target sequence (P08659 whole entry, looked up): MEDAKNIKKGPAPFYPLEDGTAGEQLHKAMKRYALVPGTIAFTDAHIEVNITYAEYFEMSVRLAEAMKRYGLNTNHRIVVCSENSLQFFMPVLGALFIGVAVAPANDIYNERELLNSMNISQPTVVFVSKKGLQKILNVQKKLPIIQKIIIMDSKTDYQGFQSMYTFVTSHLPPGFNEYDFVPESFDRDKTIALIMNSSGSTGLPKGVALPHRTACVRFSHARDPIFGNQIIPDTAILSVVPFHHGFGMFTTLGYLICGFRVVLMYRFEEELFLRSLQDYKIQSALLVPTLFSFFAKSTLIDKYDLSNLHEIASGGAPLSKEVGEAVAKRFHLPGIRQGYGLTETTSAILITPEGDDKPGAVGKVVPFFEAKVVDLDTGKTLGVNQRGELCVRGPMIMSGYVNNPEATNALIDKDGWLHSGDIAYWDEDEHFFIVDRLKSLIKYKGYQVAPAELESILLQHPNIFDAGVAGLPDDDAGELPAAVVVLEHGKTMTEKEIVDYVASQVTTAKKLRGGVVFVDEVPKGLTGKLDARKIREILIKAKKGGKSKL
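Purified P. pyralis luciferase (10nM final) with 10uM D-luciferin and 10uM ATP (Km levels) in 50mM Tris acetate pH 7.5, 10mM Mg acetate, 0.01% Tween-20, 0.05% BSA; qHTS 6-point titration, ~60 µM downward; luminescence read.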
A number is an active result; [ ] = dose if it differs, or a comment. Rows were chosen to be rich in hits. Some 7.4% of all compounds tested hit in one or more screens of this group. The call rests on the fitted dose curve; in most records, active means well fitted curve in the direction sought with a large enough effect; inconclusive means small, poorly fitted or top-dose-only effect, or another doubt; inactive means no such curve, though single readings can be large; an effect the other way counts as inactive or inconclusive.

For c1nc(N2CC2)c2cnn([C@@H]3CCCCO3)c2n1 the results were SMN2 splice enh inactive[9.22 µM] and Luc counter inactive[7.66 µM].
`COc1cccc(N2C(=O)NC(=O)/C(=C/c3ccc4c(c3)Cc3ccccc3-4)C2=O)c1` gave ELG1 genotoxic inactive, NPC1 promoter act inactive, Rab9 promoter act inactive, SMN2 splice enh inactive, Luc counter inactive and FLuc counter 21µM.
O=S(=O)(O)/C(=C\c1ccccc1)c1ccccc1 (tested in a mixture with another compound) was read as SMN2 splice enh inactive[9.22 µM] and Luc counter inactive[7.66 µM].
C/C(=N\OC(=O)NC(C)C)c1sc(-c2ccc(Cl)cc2)nc1C was read as ELG1 genotoxic inconclusive, NPC1 promoter act inconclusive, Rab9 promoter act inconclusive, SMN2 splice enh inconclusive, Luc counter inactive and FLuc counter 13µM.
`CN(C)c1ccc(/C=C2/C(=N\O)C3CCN2CC3)cc1` gave ELG1 genotoxic inconclusive, NPC1 promoter act inconclusive, Rab9 promoter act 2.8µM and FLuc counter 19µM.
`CC12CC[C@H]3[C@@H](CCC4(O)C[C@H](O)CCC34/C=N/NC(=O)c3ccccc3F)C1(O)CCC2C1=CC(=O)OC1` (stereo partly drawn) gave ELG1 genotoxic inactive, NPC1 promoter act inactive, Rab9 promoter act inactive and FLuc counter inactive.
Screening CC(=O)Nc1nnc(SCC(=O)NCCOc2ccccc2)s1 returned ELG1 genotoxic inactive, NPC1 promoter act inactive, Rab9 promoter act inconclusive, SMN2 splice enh inactive, Luc counter inactive and FLuc counter inactive[2.3 µM].
`Oc1ccc2c3c1O[C@H]1c4c(c5ccccc5n4Cc4ccccc4)C[C@@]4(O)C(C2)N(CC2CC2)CC[C@]314` gave SMN2 splice enh inactive.
CC12CC[C@H]3[C@@H](CCC4(O)C[C@H](O)CCC34/C=N/NC(=O)c3ccccc3O)C1(O)CCC2C1=CC(=O)OC1 (stereo partly drawn) was read as ELG1 genotoxic inactive, NPC1 promoter act inactive, Rab9 promoter act inactive and FLuc counter 27µM.
Screening COc1cccc(N2C(=O)/C(=C/c3ccc(C)o3)C(=O)NC2=S)c1 returned ELG1 genotoxic inactive, NPC1 promoter act inactive, Rab9 promoter act inactive and FLuc counter 15µM.
For Cc1ccc(N)c(C)c1 the results were ELG1 genotoxic inactive, NPC1 promoter act inactive, Rab9 promoter act inactive, SMN2 splice enh inactive and FLuc counter inactive.
OC(c1ccc(Cl)cc1)(c1ccc(Cl)cc1)C(Cl)(Cl)Cl was read as SMN2 splice enh inactive.
For Cc1ccc(N=Nc2cc(C)ccc2N)cc1 the results were ELG1 genotoxic 0.461µM, NPC1 promoter act 0.501µM, Rab9 promoter act 0.316µM and FLuc counter 0.19µM.
For Clc1ccc2sc(C3CCNCC3)nc2c1 the results were ELG1 genotoxic inconclusive, NPC1 promoter act inconclusive, Rab9 promoter act inconclusive and FLuc counter 23.9µM.
CN1CCN(C(=O)COc2ccc(-c3nc4ccccc4s3)cc2)CC1 was read as ELG1 genotoxic inconclusive, NPC1 promoter act 0.631µM, Rab9 promoter act 0.316µM, SMN2 splice enh 3.98µM, Luc counter inactive and FLuc counter 0.151µM.
Screening COc1ccc(OCCOc2cccc(C=C3C(=O)NC(=O)NC3=O)c2)cc1 returned ELG1 genotoxic inactive, NPC1 promoter act 0.316µM, Rab9 promoter act 0.112µM and FLuc counter 8.49µM.
